HTT aggregate – reduces HttQ103-GFP aggregates in PC12 cells; PC12 HttQ103-GFP aggregates, Acumen cytometry, 40 h; Potency, µM (titrated, usually from 46.1 µM), inactives show at the highest dose activity change, negative = inhibition, most hits filed as inhibitors; AID 1688; actives 1.1% (n = 220,000); further: on the % scale 0 is the no-effect control and ±100 the full control effect; nearly all actives have a fitted effect of over 60% in size
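Huntingtin Q103 exon 1–GFP aggregates in induced PC12 cells (100 nM tebufenozide) were quantified by cytometry from lysates, with compounds dosed in titration.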
TGFb SMAD3 inh – blocks TGF-b signaling; HepG2 CAGA-GFP TGF-b/SMAD3 reporter, GFP fluorescence, 18 h; TGF-beta stimulated, 500 pg/mL final; Potency, µM (top dose mostly 46.1 µM), without a hit: at the highest dose activity, negative = inhibition, actives largely listed as inhibitors; actives 1.2% (n = 410,000); AID 588855; further: on the % scale 0 is the no-effect control and ±100 the full control effect; nearly all actives have a fitted effect of over 65% in size
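Inhibition was scored as loss of TGF-beta-induced (500 pg/mL final, 18 hours, 37 degrees C) GFP in HEPG2 cells carrying a CAGA-GFP reporter, in DMEM with 1% FBS. Well GFP was summed per cell; Activity was normalised to unstimulated and stimulated DMSO wells, then concentration-response fitting.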
HepG2 tox-1 – HepG2 cytotoxicity, counter-screen for TGF-b inhibitors; HepG2 CAGA-GFP viability, ATP luminescence, 18 h; Potency, µM (top dose mostly 46.1 µM), for inactives: at the top dose activity change, negative = cytotoxicity, actives largely listed as cytotoxic; actives 0.76% (n = 410,000); AID 588856
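HepG2 CAGA-GFP cells (1000/well, DMEM with 1% FBS) received compound, then TGF-beta at 500 pg/mL final, and were incubated 18 hours at 37 degrees C. Viability was read by CellTiter-Glo luminescence. Media-only wells were set as complete cell-killing and DMSO as no toxicity.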
HTT cytoprotect – cytoprotection in Huntington HTT-Q103 PC12 cell model; Potency, µM (series often up to 56.4 µM), for inactives: cytoprotection (ATP increase), usual class: activators; actives 0.14% (n = 230,000); PC12 HTT-Q103 induced, cytoprotection, ATP luminescence, 40 h; further: % of control where 0% means no effect; nearly all actives have a fitted effect of over 45% in size
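Readout: ATPlite luminescence (ATP level). Model: stable PC12, inducible Htt exon1 Q103-GFP. Inducer: tebufenozide, 100 nM final. Compounds: dose series. No G418 in medium.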
ATXN viability – cell viability loss in ATXN counter-screen; S2 cells (HEK-293 line with an ATXN2-luciferase reporter) viability, CellTiter-Fluor protease fluorescence, 24 h; Potency, µM (highest dose often 56.7 µM), most hits filed as cytotoxic; actives 0.49% (n = 400,000); further: nearly all actives have a fitted effect of over 40% in size
ATXN2 expr inh – reduces ATXN2 reporter expression in HEK-293 cells; actives 0.72% (n = 360,000); Potency, µM (top dose mostly 57 µM), inactives show top-dose activity change, negative = inhibition, usual class: inhibitors; AID 1745845; HEK-293 ATXN2-luciferase reporter, luminescence, 24 h; further: on the % scale 0 is the no-effect control and ±100 the full control effect; nearly all actives have a fitted effect of over 55% in size
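qHTS (up to 57 uM final) was run with 24 h compound exposure of reporter cells at 37 °C. Each well was multiplexed: SteadyGlo luminescence measured ATXN2-luciferase expression after a fluorogenic Gly-Phe-AFC viability readout (25 uM final).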
TGFb CAGA inh – confirmation of TGF-b signaling inhibitors in HepG2 reporter cells. shares compounds with TGFb SMAD3 inh. HepG2 CAGA-GFP TGF-b reporter, GFP fluorescence, 18 h; cells stimulated with TGF-beta, 500 pg/mL. Potency, µM (doses to about 46.1 µM), for the others: at the top dose activity, negative = inhibition, hits mostly inhibitors. actives 63% (n = 1,600). AID 720534; further: on the % scale 0 is the no-effect control and ±100 the full control effect; nearly all actives have a fitted effect of over 65% in size
HepG2 tox-2 – counter-screen for TGF-b inhibitors: cytotoxicity in HepG2 cells; HepG2 CAGA-GFP viability, ATP luminescence, 18 h; cells stimulated with TGF-beta, 500 pg/mL; shares compounds with TGFb SMAD3 inh; Potency, µM (highest dose often 46.1 µM), for inactives: top-dose activity, negative = cytotoxicity, actives largely listed as inhibitors; actives 27% (n = 1,600); further: on the % scale 0 is the no-effect control and ±100 the full control effect; nearly all actives have a fitted effect of over 70% in size
TGFb CCL64 inh – blocks TGF-b signaling in CCL64 reporter cells. actives 41% (n = 1,600). shares compounds with TGFb SMAD3 inh. Potency, µM (series often up to 46.1 µM), for the others: top-dose activity, negative = inhibition, actives largely listed as inhibitors. CCL64 CAGA-GFP reporter, TGF-b stimulated, GFP fluorescence, 18 h; further: nearly all actives have a fitted effect of over 65% in size
TGFb COP inh – validation of TGF-b inhibitors in HepG2 COP promoter reporter | shares compounds with TGFb SMAD3 inh | HepG2 COP-GFP TGF-b reporter, GFP fluorescence, 18 h; cells stimulated by added recombinant TGF-beta | Potency, µM (titrated, usually from 46.1 µM), for the others: top-dose activity, negative = inhibition, hits mostly inhibitors | actives 3% (n = 1,600) | AID 720537; further: nearly all actives have a fitted effect of over 70% in size
The depositor's hits bear a star; i = inactive; ? = inconclusive; . = no result shown; [ ] = dose if it differs, or a comment. This is a sample that favours compounds with a hit; in the whole collection about 2.8% have one here. The call rests on the fitted dose curve; in most records, active means well fitted curve in the direction sought with a large enough effect; inconclusive means small, poorly fitted or top-dose-only effect, or another doubt; inactive means no such curve, though single readings can be large; an effect the other way counts as inactive or inconclusive. Potency means the concentration at half of the fitted maximal effect.

SMILES	HTT aggregate	TGFb SMAD3 inh	HepG2 tox-1	HTT cytoprotect	ATXN viability	ATXN2 expr inh	TGFb CAGA inh	HepG2 tox-2	TGFb CCL64 inh	TGFb COP inh
O=C(CSc1nnc(Cn2nnc3ccccc32)o1)Nc1cccc(Cl)c1	4%	-6%	12%	18%	i	42%	.	.	.	.
CC(C)NC(=O)c1cn(C2CCC(NC(=O)C(C)(C)C)CC2)nn1 (stereo unspecified)	.	.	.	.	i	.	.	.	.	.
Cc1c(C(=O)O/N=C(\N)c2ccccn2)cccc1[N+](=O)[O-]	9%[9.22 µM]	35%	10%	-7%[10 µM]	i	-19%	.	.	.	.
CCCCCOC(=O)c1[nH]c2c(c1C)C(=O)CC(c1ccco1)C2 (stereo unspecified)	-17%	0.79µM*	-6%	-38%	?	-28%	1.2µM*	-2%	0.23µM*	-13%
NC(=O)CC(NC(=O)Cc1cccc2ccccc12)c1ccc(N2CCc3ccccc3C2)c([N+](=O)[O-])c1 (stereo unspecified)	-10%[9.22 µM]	13µM*	-25%	-1%[10 µM]	35µM*	?	?	?	?	45%
COc1cc(-c2noc(C)c2C#CCCN2C(=O)c3ccccc3C2=O)cc(OC)c1OC	.	-4%	-1%	.	.	.	.	.	.	.
Cc1ccccc1C(=O)N1CCc2c(cnc(C)c2CNC(=O)c2ccc3c(c2)OCO3)C1	.	.	.	.	i	.	.	.	.	.
CCC(=O)NC(c1ccco1)c1cc(Cl)c2cccnc2c1O (stereo unspecified)	-35%[9.22 µM]	?	-12%	-66%[10 µM]	i	?	-30%	-25%	9.2µM*	16%
C1=Cc2ccccc2/C1=C\c1cc[cH-]c1.[Fe+2].c1cc[cH-]c1	.	?	1%	.	.	.	.	.	.	.
COc1ccc(-c2cc(N3CCCC3)n3ncnc3n2)cc1	-31%	2%	-23%	-12%	i	2%	.	.	.	.
CCCCCCCCCCCCCCCCOCC(CO)OC(C)=O (stereo unspecified)	.	.	.	-26%	.	.	.	.	.	.
Cc1ccnc(NS(=O)(=O)c2ccc(NC(=O)Nc3ccc(S(=O)(=O)Nc4nccc(C)n4)cc3)cc2)n1	.	.	.	.	.	-9%	.	.	.	.
COc1ccc(Nc2nnc(-c3ccc(N4CCOCC4)c([N+](=O)[O-])c3)c3ccccc23)cc1	-29%	?	4%	-53%	i	4%	4.1µM*	2%	?	23%
CS(=O)(=O)c1ccc(C(=O)OCC(=O)NC(=O)C2CCCCC2)cc1[N+](=O)[O-]	?	10µM*	-116%	-8%[10 µM]	.	.	12µM*	?	?	?
c1nc(SSc2ncc3n[nH]nc3n2)nc2n[nH]nc12	.	-3%	2%	.	.	.	.	.	.	.
Cc1nc2cc(-c3cccc(F)c3)nn2c(C)c1CCC(=O)NC(C)c1ccc2c(c1)OCCO2 (stereo unspecified)	-26%	?	-18%	.	i	?	?	-29%	29µM*	11%
Cc1nc([N+](=O)[O-])cn1CC(=O)c1ccc2c(c1)OCCCO2	.	19%	11%	.	.	.	.	.	.	.
CCOc1ccccc1CNC(=O)c1ccc(Sc2ccc(Cl)cc2)c(NC(C)=O)c1	-16%	?	-1%	-3%[10 µM]	i	2%	?	-26%	?	-3%
COc1ccc(C(=O)c2ccc(N3CCOCC3)c([N+](=O)[O-])c2)cc1	-6%[9.22 µM]	-8%	-13%	24%[10 µM]	?	-32%	.	.	.	.
COc1ccc(/C=C/C(=O)c2ccccc2)cc1Cn1nnc2ccccc21	4%	8.9µM*	-17%	-14%[1.9 µM]	.	?	6.5µM*	23µM*	23µM*	0%
Cc1cnc(-n2ncc(C(=O)NCc3ccncc3)c2C2CC2)nc1-c1cccs1	.	.	.	.	i	.	.	.	.	.
Oc1ccc(/C=N/Nc2ccnc3cc(Cl)ccc23)c(O)c1O	.	0%	-1%	.	i	3%	.	.	.	.
Cc1ccc(N2CCN(C(=O)c3ccccc3Br)CC2)c(C)c1	?	3%	-10%	18%[10 µM]	i	-4%	.	.	.	.
NCCCNc1nc(N)c([N+](=O)[O-])c(NC2CCCCC2)n1	.	5µM*	-32%	.	i	.	4.6µM*	?	5.8µM*	94%
COc1ccc(C[C@@H]2CN3C(=NC[C@@H]3Cc3ccc(O)cc3)N2C[C@H](C)NC(=O)CCC2CCCCC2)cc1	4%[9.22 µM]	13µM*	-22%	-8%[10 µM]	?	-36%	-86%	?	?	106%
CCN(CC)c1ccc(/C=C/c2ccc3ccc(OC)cc3[n+]2CC)cc1	.	6.3µM*	-10%	.	.	.	2.9µM*	?	2.6µM*	25%
COc1ccc(CC(=O)Nc2cccc(-c3nnc(-c4ccc(C)cc4)o3)c2)cc1OC	-17%	?	-27%	6%[1.9 µM]	?	?	.	.	.	.
COc1cccc(CNC(=O)c2c(OC)cc(=O)n3c2CCN(C(=O)c2ccccc2Cl)CC3)c1	.	.	.	.	i	.	.	.	.	.
